According to PMC6792352, “Limited Chemical Structural Diversity Found to Modulate Thyroid Hormone Receptor in the Tox21 Chemical Library” (Environmental Health Perspectives, 2019):
Where a name gives a salt, the structure may show the parent alone.

tested on: thyroid hormone receptor (endogenous TRα and TRβ); design: species or system GH3-TRE-Luc (rat pituitary); GH3-TRE-Luc luciferase reporter, antagonist mode against 1 nM T3, loss of signal, qHTS; conditions: read-out: Average AC50 (uM) GH3-TRE-Antag, antagonist mode, 1 nM T3, no GH3 cytotoxicity hit

SMILES	AC50
Cc1ccc2nc(-c3ccc(N)cc3)sc2c1S(=O)(=O)O	45.2 µM
CCC(=O)OCC(=O)[C@@]1(OC(=O)CC)[C@@H](C)C[C@H]2[C@@H]3CCC4=CC(=O)C=C[C@]4(C)[C@@]3(F)[C@@H](O)C[C@@]21C [Betamethasone dipropionate]	27.9 µM
CC1(C)C(C=C(Cl)Cl)[C@@H]1C(=O)O[C@@H](C#N)c1ccc(F)c(Oc2ccccc2)c1 (stereo partly drawn) [Cyfluthrin]	39.9 µM
CC(C)Oc1cccc(NC(=O)c2ccccc2C(F)(F)F)c1 [Flutolanil]	> 90 µM
C[C@]12C=CC(=O)N[C@@H]1CC[C@@H]1[C@@H]2CC[C@]2(C)[C@@H](C(=O)Nc3cc(C(F)(F)F)ccc3C(F)(F)F)CC[C@@H]12 [Dutasteride]	3.44 µM
CCOc1ccc2[nH]cc(C(=O)NCc3ccccc3)c(=O)c2n1 [CP-457920]	45.2 µM
CCN(CCCc1ccccc1)CCCc1ccccc1 [Alverine citrate]	10.8 µM
CCCN1C[C@H](CSC)C[C@@H]2c3cccc4[nH]cc(c34)C[C@H]21 [Pergolide methanesulfonate]	10.1 µM
COc1ccc2[nH]c([S+]([O-])Cc3ncc(C)c(OC)c3C)nc2c1 (stereo not drawn) [Omeprazole]	> 50 µM
CCCCCCCC(=O)Oc1c(Br)cc(C#N)cc1Br [Bromoxynil octanoate]	74 µM
O=C(O)Cc1ccccc1Nc1c(Cl)cccc1Cl [Diclofenac sodium]	> 50 µM
Oc1cc(Cl)cc(Cl)c1Cl [2,3,5-Trichlorophenol]	57 µM
O=C(/C=C/c1ccccc1)OCc1ccccc1 [Benzyl cinnamate]	> 50 µM
C#CCC(Cc1cnc2nc(N)nc(N)c2n1)c1ccc(C(=O)N[C@@H](CCC(=O)O)C(=O)O)cc1 (stereo partly drawn) [Pralatrexate]	0.687 µM
Cc1c(COC(=O)[C@@H]2[C@H](/C=C(\Cl)C(F)(F)F)C2(C)C)cccc1-c1ccccc1 (racemic) [Bifenthrin]	17.5 µM
Nc1ccc2c3c(cccc13)-c1ccccc1-2 [3-Aminofluoranthene]	40.9 µM
CC(C)CC(=O)C1C(=O)c2ccccc2C1=O [2-Isovaleryl-1,3-indanedione]	77.1 µM
CO[C@H]1O[C@@H]2O[C@@]3(C)CC[C@H]4[C@H](C)CC[C@@H]([C@H]1C)[C@@]24OO3 [Artemether]	> 50 µM
CC(C)(C)C(O)C(Oc1ccc(Cl)cc1)n1cncn1 (stereo not drawn) [Triadimenol]	> 90 µM
NNC(N)=S [Thiosemicarbazide]	59.3 µM

SMILES	AC50
CC(=O)Oc1ccc(C2(c3ccc(OC(C)=O)cc3)C(=O)Nc3ccccc32)cc1 [Oxyphenisatin acetate]	> 50 µM
Cl/C=C\C[N+]12CN3CN(CN(C3)C1)C2 [Chloroallyl methenamine chloride]	89.1 µM
O=P(c1ccccc1)(c1ccccc1)c1ccccc1 [Triphenylphosphine oxide]	58.7 µM
C#C[C@]1(O)CC[C@H]2[C@@H]3CCC4=C(CCC(=O)C4)[C@H]3CC[C@@]21C [Norethynodrel]	16.4 µM
CNC(=O)c1ccccc1Sc1ccc2c(/C=C/c3ccccn3)n[nH]c2c1 [Axitinib]	0.777 µM
CC(C)C(C(=O)OC(C#N)c1cccc(Oc2ccccc2)c1)c1ccc(Cl)cc1 (stereo not drawn) [Fenvalerate]	37.1 µM
Cc1c(Nc2ncccc2C(=O)O)cccc1C(F)(F)F [Flunixin meglumine]	2.85 µM
CCOc1ccc(Cc2nccc3cc(OCC)c(OCC)cc23)cc1OCC [Ethaverine hydrochloride]	8.58 µM
CC[C@H](C)C(=O)O[C@H]1C[C@H](O)C=C2C=C[C@H](C)[C@H](CC[C@@H](O)C[C@@H](O)CC(=O)O)[C@H]21 [Pravastatin sodium]	18.4 µM
CC(C)(C)c1cccc(C(C)(C)C)c1O [2,6-Di-tert-butylphenol]	25.4 µM
CCCCC(CC)COC(=O)C(C#N)=C(c1ccccc1)c1ccccc1 (stereo not drawn) [2-Ethylhexyl-2-cyano-3,3-diphenylacrylate]	31 µM
O=S(=O)(NS(=O)(=O)C(F)(F)F)C(F)(F)F [1-Hexyl-3-methylimidazolium bis(trifluoromethylsulfonyl)imide]	66.1 µM
CCCC1O[C@@H]2C[C@H]3[C@@H]4CCC5=CC(=O)C=C[C@]5(C)[C@H]4[C@@H](O)C[C@]3(C)[C@]2(C(=O)CO)O1 (stereo partly drawn) [Budesonide]	> 50 µM
COC(=O)[C@H]1[C@H]2C[C@@H]3c4[nH]c5cc(OC)ccc5c4CCN3C[C@H]2C[C@@H](OC(=O)COc2ccc(OC)cc2)[C@@H]1OC [Mefeserpine]	21.6 µM
CC[C@@H]1/C=C(\C)C[C@H](C)C[C@H](OC)[C@H]2O[C@@](O)(C(=O)C(=O)N3CCCC[C@H]3C(=O)O[C@H](/C(C)=C/[C@@H]3CC[C@H](Cl)[C@H](OC)C3)[C@H](C)[C@@H](O)CC1=O)[C@H](C)C[C@@H]2OC [Pimecrolimus]	16 µM
CCCCCCCCCCCC(=O)N(C)CC(=O)O [N-Dodecanoyl-N-methylglycine]	> 90 µM
N#Cc1cc(Br)c(O)c(Br)c1 [Bromoxynil]	69.3 µM
CC(C)=CCC/C(C)=C/CC/C(C)=C/CC/C(C)=C/CC1=C(C)C(=O)c2ccccc2C1=O [Menatetrenone]	24.9 µM
Cc1ccccc1CO[C@@H]1C[C@@]2(C(C)C)CC[C@]1(C)O2 (racemic) [Cinmethylin]	38.4 µM
